Test results: PubChem BioAssay
The source made the active and inactive calls.

What was measured:
[1] = optical density shifts of acrAB sulA E. coli – strain DRC41, OD650, 48 h, E. coli filamentation inducer project, primary screen (AID 1152); conditions: higher = more signal, called active from +8 up or from −8 down;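 further: E. coli MC1000 strain DRC41 lacking acrAB efflux pump and sulA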
[2] = probe aLefty1 binding on compound microarray – biochemical, small-molecule microarray, 635/667 nm fluorescence, primary screen (AID 1153); conditions: higher = more signal;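 further: score merges spot fluorescence with signal-to-noise ratio from the scanned slide images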
[3] = plasmodial surface anion channel blockers, osmotic lysis – cell-based, P. falciparum Indochina, OD700, 1 h, primary screen (AID 1154); conditions: P. falciparum Indochina infected RBC osmotic lysis, higher = more signal, called active from +8 up or from −8 down
[4] = plasmodial surface anion channel blockers, osmotic lysis – cell-based, P. falciparum Indochina, OD700, 2 h, primary screen (AID 1155);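 further: lysis reports solute entry through the parasite surface anion channel PSAC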; conditions: P. falciparum Indochina infected erythrocytes, higher = more signal, called active from +8 up or from −8 down
[5] = changes in parasitized red cell lysis, either direction – P. falciparum Indochina, OD700, 3 h, PSAC antagonist project, primary screen (AID 1156); conditions: P. falciparum-infected erythrocytes, osmotic lysis, higher = more signal, called active from +8 up or from −8 down
[6] = plasmodial surface anion channel blockers, osmotic lysis – cell-based, P. falciparum Indochina, OD700, 18 h, primary screen (AID 1157); conditions: P. falciparum Indochina infected erythrocytes, osmotic lysis OD700, 18 h; higher = more signal, called active from +8 up or from −8 down
[7] = S6 kinase pathway phospho-S6 level changes – cell-based, A549, cytoblot, luminescence, serum-stimulated, primary screen (AID 1158); conditions: 5 h, higher = more signal;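 further: serum-stimulated A549 lung adenocarcinoma cells; signal is phosphorylated S6 detected by cytoblot immunostaining with HRP secondary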
[8] = target: NADPH oxidase 2 (Homo sapiens) (UniProt P04839); assay: compounds shifting NOX2 Amplex Red fluorescence – cell-based, HEK293-NOX2, PMA-stimulated, NOX inhibitor project, primary screen (AID 1159); conditions: 45 min, higher = more signal, called active from +8 up or from −8 down; further: test concentration not given here
[9] = target: NADPH oxidase 4 (Homo sapiens) (UniProt Q9NPH5); assay: compounds shifting NOX4 Amplex Red fluorescence – cell-based, HEK293-NOX4, tetracycline-induced, NOX inhibitor project, primary screen (AID 1160); conditions: HEK293-NOX4, Amplex Red H2O2 fluorescence, 45 min; higher = more signal, called active from +8 up or from −8 down
[10] = target: NADPH oxidase 5 (Homo sapiens) (UniProt Q96PH1); assay: compounds shifting NOX5 Amplex Red fluorescence – cell-based, HEK293-NOX5, NOX inhibitor project, primary screen (AID 1161); conditions: HEK293-NOX5, ionomycin, 45 min, higher = more signal
[11] = compound effects on lung adenocarcinoma cell viability – A549, calcein-AM fluorescence, 48 h, basal, profiling panel (AID 1162); conditions: higher = more signal; further: test concentration not given here
[12] = compound effects on differentiated 3T3-L1 adipocyte viability – cell-based, 3T3-L1 adipocytes, calcein-AM fluorescence, 48 h, basal, profiling panel (AID 1163); conditions: 3T3-L1 adipocytes viability, higher = more signal; further: test concentration not given here
[13] = compound effects on hepatocellular carcinoma cell viability – HepG2, calcein-AM fluorescence, 48 h, basal, profiling panel (AID 1164); conditions: higher = more signal; further: test concentration not given here
[14] = compound effects on multiple myeloma cell viability – MM1S, calcein-AM fluorescence, 48 h, basal, profiling panel (AID 1165); conditions: higher = more signal; further: test concentration not given here
[15] = calcein-AM signal in unstimulated myeloma cells – cell-based, calcein-AM fluorescence, 48 h, PK04 Diversity Set, profiling panel (AID 1166); conditions: RPMI8226 myeloma viability, higher = more signal;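 further: cells grown under basal conditions without added stimulus; test concentration not given here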
[16] = JC-1 mitochondrial signal, unstimulated HepG2 cells – cell-based, JC-1 fluorescence, 24 h, 100 nL compound, profiling panel (AID 1167); conditions: HepG2 mitochondrial potential, higher = more signal; further: test concentration not given here
[17] = JC-1 mitochondrial signal, unstimulated adipocytes – cell-based, JC-1 fluorescence, 3T3-L1 adipocytes, 24 h, 100 nL compound, profiling panel (AID 1168); conditions: JC-1 mitochondrial fluorescence, higher = more signal, called active from +8 up or from −8 down; further: test concentration not given here
[18] = JC-1 mitochondrial signal, unstimulated myeloma cells – cell-based, JC-1 fluorescence, RPMI8226, 24 h, 100 nL compound, profiling panel (AID 1169); conditions: JC-1 mitochondrial potential fluorescence, higher = more signal; further: test concentration not given here
[19] = JC-1 mitochondrial signal, unstimulated MM1S myeloma – cell-based, JC-1 fluorescence, 24 h, 100 nL compound, profiling panel (AID 1170); conditions: MM1S mitochondrial potential, higher = more signal; further: test concentration not given here
[20] = resazurin metabolic signal in A549 cells – cell-based, resazurin fluorescence, 24 h, PK04 Diversity Set, profiling panel (AID 1171); conditions: A549 viability, higher = more signal, called active from +8 up or from −8 down; further: test concentration not given here

Sequence of NADPH oxidase 4 (Homo sapiens) (Q9NPH5 whole entry, looked up): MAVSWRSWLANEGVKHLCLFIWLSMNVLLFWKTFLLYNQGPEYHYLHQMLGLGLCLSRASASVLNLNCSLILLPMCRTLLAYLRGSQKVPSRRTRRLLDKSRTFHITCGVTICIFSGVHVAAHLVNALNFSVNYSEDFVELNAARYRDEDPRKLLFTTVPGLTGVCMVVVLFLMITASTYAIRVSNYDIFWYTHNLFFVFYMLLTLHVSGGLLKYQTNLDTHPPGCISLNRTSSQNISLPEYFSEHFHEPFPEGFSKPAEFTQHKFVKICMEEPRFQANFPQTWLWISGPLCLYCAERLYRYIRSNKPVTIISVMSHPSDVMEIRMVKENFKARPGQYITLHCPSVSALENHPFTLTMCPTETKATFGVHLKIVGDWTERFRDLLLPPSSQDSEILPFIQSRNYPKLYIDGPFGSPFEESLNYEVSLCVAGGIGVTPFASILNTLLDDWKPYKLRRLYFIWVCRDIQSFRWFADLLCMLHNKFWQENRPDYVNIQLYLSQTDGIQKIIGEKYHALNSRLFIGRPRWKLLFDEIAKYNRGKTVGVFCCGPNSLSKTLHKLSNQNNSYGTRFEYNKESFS
Sequence of NADPH oxidase 5 (Homo sapiens) (Q96PH1 whole entry, looked up): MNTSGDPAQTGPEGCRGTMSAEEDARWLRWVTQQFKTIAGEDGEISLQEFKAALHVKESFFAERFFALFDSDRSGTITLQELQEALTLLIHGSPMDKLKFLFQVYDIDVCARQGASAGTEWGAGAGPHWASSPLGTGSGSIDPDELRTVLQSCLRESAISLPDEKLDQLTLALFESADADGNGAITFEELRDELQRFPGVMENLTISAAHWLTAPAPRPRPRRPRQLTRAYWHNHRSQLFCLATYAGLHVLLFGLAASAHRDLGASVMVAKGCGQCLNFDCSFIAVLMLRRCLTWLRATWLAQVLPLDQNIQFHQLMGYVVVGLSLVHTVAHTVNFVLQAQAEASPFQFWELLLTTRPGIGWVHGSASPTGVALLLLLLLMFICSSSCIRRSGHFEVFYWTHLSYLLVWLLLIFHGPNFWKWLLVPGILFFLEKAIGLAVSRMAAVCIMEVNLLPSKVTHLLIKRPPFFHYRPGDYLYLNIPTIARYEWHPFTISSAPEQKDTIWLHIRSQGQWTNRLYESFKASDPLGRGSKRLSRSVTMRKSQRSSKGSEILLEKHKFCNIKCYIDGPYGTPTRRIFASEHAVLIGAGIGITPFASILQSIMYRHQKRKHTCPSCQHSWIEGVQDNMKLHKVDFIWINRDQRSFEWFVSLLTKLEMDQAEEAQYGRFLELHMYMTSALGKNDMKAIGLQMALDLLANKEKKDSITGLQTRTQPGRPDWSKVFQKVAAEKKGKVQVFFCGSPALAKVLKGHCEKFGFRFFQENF
Sequence of NADPH oxidase 2 (Homo sapiens) (P04839 whole entry, looked up): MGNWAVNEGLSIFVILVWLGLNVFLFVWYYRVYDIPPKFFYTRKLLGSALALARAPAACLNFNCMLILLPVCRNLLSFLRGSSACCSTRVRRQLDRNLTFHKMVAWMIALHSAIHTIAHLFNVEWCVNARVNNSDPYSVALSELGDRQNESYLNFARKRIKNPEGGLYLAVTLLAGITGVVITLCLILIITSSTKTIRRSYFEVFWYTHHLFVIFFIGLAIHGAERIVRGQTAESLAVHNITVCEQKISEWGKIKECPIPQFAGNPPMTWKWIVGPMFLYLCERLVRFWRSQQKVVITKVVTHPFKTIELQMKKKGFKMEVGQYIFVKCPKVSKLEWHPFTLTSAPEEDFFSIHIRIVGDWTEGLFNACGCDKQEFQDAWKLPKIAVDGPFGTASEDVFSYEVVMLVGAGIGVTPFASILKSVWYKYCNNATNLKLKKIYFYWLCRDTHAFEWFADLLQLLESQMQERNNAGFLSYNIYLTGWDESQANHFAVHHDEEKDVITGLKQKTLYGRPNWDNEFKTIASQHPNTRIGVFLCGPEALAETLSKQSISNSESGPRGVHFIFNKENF

SMILES	z-score [1]	composite z-score [2]	z-score [3]	z-score [4]	z-score [5]	z-score [6]	z-score [7]	z-score [8]	z-score [9]	z-score [10]	z-score [11]	z-score [12]	z-score [13]	z-score [14]	z-score [15]	z-score [16]	z-score [17]	z-score [18]	z-score [19]	z-score [20]
O=C1C2C=CC(C(O)c3ccc([N+](=O)[O-])cc3)N(Nc3ccccc3)C2C(=O)N1c1ccccc1 (stereo not given)	-1.21 (inactive)	0.124	3.99 (inactive)	2.55 (inactive)	2.09 (inactive)	1.9 (inactive)	-1.32	-2.02 (inactive)	-4.69 (inactive)	-2.53	-0.121	-1.38	0.761	0.323	-0.423	-2.59	-0.886 (inactive)	-1.01	-1.55	-0.0448 (inactive)
COCCOC(=O)N1C(=O)[C@@]2(c3cc(C#CCNC(N)=O)ccc31)[C@H](C(=O)NC[C@H](O)c1ccccc1)[C@H]1C(=O)O[C@H](c3ccccc3)[C@H](c3ccccc3)N1[C@@H]2c1ccc(OCCO)cc1	-0.242 (inactive)	0.278	2.83 (inactive)	0.757 (inactive)	0.742 (inactive)	0.581 (inactive)	0.457	2.5 (inactive)	1.01 (inactive)	-0.677	-0.877	-0.116	-1.07	-0.286	0.995	-1.61	0.213 (inactive)	0.418	-0.193	0.637 (inactive)
C=CCC(OC(C)=O)[C@@H]1[C@@H](N(Cc2cc3ccccc3o2)C(=O)c2cccc3ccccc23)c2cc(OCCCO)ccc2N1C(=O)c1ccc2ccccc2c1 (stereo not given in full)	-0.546 (inactive)	0.0931	0.92 (inactive)	0.0881 (inactive)	0.547 (inactive)	0.286 (inactive)	0.552	-0.764 (inactive)	-0.797 (inactive)	-2.19	0.668	0.935	0.0108	0.364	-1.98	1.93	-1.18 (inactive)	-0.276	-0.42	-1.55 (inactive)
CCCC=C(CCC)[C@@H](NC(=O)c1ccco1)c1ccc(C(=O)OC)cc1	-1.68 (inactive)	0.48	-0.687 (inactive)	0.324 (inactive)	0.893 (inactive)	1.11 (inactive)	-0.277	-0.0272 (inactive)	1.46 (inactive)	1.99	-4.29	-1.72	-5.68	-3.26	-4.76	-4.88	-0.458 (inactive)	-0.736	-2.86	6.91 (inactive)
CCCCCN1CC=CC23O[C@@H]4C=CCOC(=O)[C@@H]4[C@H]2C(=O)N(CCCCCO)[C@@H]3C1=O (stereo not given in full)	1.73 (inactive)	-0.0766	1.47 (inactive)	0.702 (inactive)	1.45 (inactive)	0.601 (inactive)	0.461	1.35 (inactive)	0.575 (inactive)	1.94	-0.438	-0.28	-1.03	1.27	-1.6	-0.012	0.211 (inactive)	0.85	0.876	-0.0947 (inactive)
C=CCNC(=O)[C@@H]1[C@H]2C(=O)O[C@H](c3ccccc3)[C@H](c3ccccc3)N2[C@H](c2ccc(O)cc2)[C@@]12C(=O)Nc1ccc(C#CC3(O)CCCCCC3)cc12	-0.418 (inactive)	-0.196	2.35 (inactive)	0.275 (inactive)	0.0479 (inactive)	0.778 (inactive)	-0.339	0.948 (inactive)	0.534 (inactive)	1.19	-1.04	0.889	-0.522	-1.67	-3.93	-2.28	-0.41 (inactive)	-0.748	-0.188	0.0696 (inactive)
COC(=O)c1ccc([C@H](NC(=O)c2ccccc2)[C@]2(C)C[C@H]2C2CCCCC2)cc1	-2.26 (inactive)	0.718	8.84 (active)	1.56 (inactive)	-0.281 (inactive)	0.692 (inactive)	0.0094	0.0662 (inactive)	-0.602 (inactive)	1.22	-0.844	-1.92	-0.949	-0.831	-0.733	-1.15	-1.16 (inactive)	0.624	-1.33	0.768 (inactive)
COCCOC(=O)N1C(=O)[C@@]2(c3cc(C#CCCO)ccc31)[C@H](C(=O)N1CCc3cc(OC)c(OC)cc3C1)[C@H]1C(=O)O[C@H](c3ccccc3)[C@H](c3ccccc3)N1[C@@H]2c1ccccc1OCCO	0.718 (inactive)	1.33	3.62 (inactive)	0.928 (inactive)	1.6 (inactive)	1.05 (inactive)	0.0854	1.72 (inactive)	1.7 (inactive)	-0.204	0.373	0.514	1.61	1.1	0.458	0.228	1.58 (inactive)	-0.647	-1.23	0.456 (inactive)
O=C1O[C@@H](c2ccccc2)[C@@H](c2ccccc2)N2[C@@H](c3ccc(OCCO)cc3)[C@]3(C(=O)Nc4ccc(C#CCCO)cc43)[C@@H](C(=O)Nc3nc4ccccc4s3)[C@H]12	2.3 (inactive)	0.573	1.01 (inactive)	-0.0042 (inactive)	-1.53 (inactive)	-1.15 (inactive)	0.922	0.762 (inactive)	0.868 (inactive)	1.52	0.0652	0.794	-0.354	-0.267	-0.0767	-3.09	1.57 (inactive)	-1.06	-1.49	1.58 (inactive)
